About 7,900 targets were measured; listed, in parts, are those with a hit and a random draw of the rest. About 0.6% of all pairs of compound and target were hits.
Key:
Experiment in all cases: log2 fold change, soluble protein after heating vs DMSO (PISA); higher = thermal stabilisation; K562 cells, 10 uM, 30 min; active = over 0.2 and 3.5 SD of the protein, either way, in both replicates (recomputed)
bafetinib = compound: Cc1ccc(NC(=O)c2ccc(CN3CC[C@H](N(C)C)C3)c(C(F)(F)F)c2)cc1Nc1nccc(-c2cncnc2)n1 [bafetinib]
How it was run: (§1)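 K562 cells at 2×10^6 cells/mL were treated for 30 min with 10 μM compound, and aliquots were heated for 3 min over 48°C-58°C before pooling. Extraction used PBS with 0.5% NP-40 at 4°C, and soluble protein was the supernatant after 21,000xg for 90 min, measured by TMTpro 16plex LC-MS/MS with channel sums equalised. Thermal stability values, relative to control samples and from duplicates, are log2 fold changes.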

[1] = compound: Cc1cccc(CC(=O)N2CCc3c2ccc(-c2cn(C)c4ncnc(N)c24)c3F)n1
How it was run: as §1

nilotinib = compound: Cc1cn(-c2cc(NC(=O)c3ccc(C)c(Nc4nccc(-c5cccnc5)n4)c3)cc(C(F)(F)F)c2)cn1 [nilotinib]
How it was run: as §1

[2] = compound: Cc1nc(Nc2n[nH]c3c2CN(C(=O)N[C@H](CN(C)C)c2ccccc2)C3(C)C)c2sccc2n1
How it was run: as §1

dasatinib = compound: Cc1nc(Nc2ncc(C(=O)Nc3c(C)cccc3Cl)s2)cc(N2CCN(CCO)CC2)n1 [dasatinib]
How it was run: as §1

[3] = compound: Cc1ncc(-c2ccnc(Nc3ccc(S(C)(=O)=O)cc3)n2)n1C(C)C
How it was run: as §1

[4] = compound: Cn1cc(-c2ccc3c(c2)CCN3C(=O)Cc2cccc(C(F)(F)F)c2)c2c(N)ncnc21
How it was run: as §1

[5] = compound: Cn1cc(-c2ccc3nnc(C(F)(F)c4ccc5ncccc5c4)n3n2)cn1
How it was run: as §1

tipifarnib = compound: Cn1cncc1[C@@](N)(c1ccc(Cl)cc1)c1ccc2c(c1)c(-c1cccc(Cl)c1)cc(=O)n2C [tipifarnib]
How it was run: as §1

mubritinib = compound: FC(F)(F)c1ccc(/C=C/c2nc(COc3ccc(CCCCn4ccnn4)cc3)co2)cc1 [mubritinib]
How it was run: as §1

[6] = compound: NC(=O)Nc1cc(-c2cccc(F)c2)sc1C(=O)N[C@H]1CCCNC1
How it was run: as §1

[7] = compound: NC(=O)c1cnc(N[C@@H]2CCCC[C@@H]2N)nc1Nc1cccc(-n2nccn2)c1
How it was run: as §1

[8] = compound: NC1(c2ccc(-c3nc4ccn5c(=O)[nH]nc5c4cc3-c3ccccc3)cc2)CCC1
How it was run: as §1

[9] = compound: NCC(=O)Nc1ccc(-n2nc(C(F)(F)F)cc2-c2ccc3c(ccc4ccccc43)c2)cc1
How it was run: as §1

entinostat = compound: Nc1ccccc1NC(=O)c1ccc(CNC(=O)OCc2cccnc2)cc1 [entinostat]
How it was run: as §1

vorinostat = compound: O=C(CCCCCCC(=O)Nc1ccccc1)NO [vorinostat]
How it was run: as §1

citarinostat = compound: O=C(CCCCCCNC(=O)c1cnc(N(c2ccccc2)c2ccccc2Cl)nc1)NO [citarinostat]
How it was run: as §1

silmitasertib = compound: O=C(O)c1ccc2c(c1)nc(Nc1cccc(Cl)c1)c1ccncc12 [silmitasertib]
How it was run: as §1

[10] = compound: O=C1NC(=O)C(c2cnc3ccccn23)=C1c1cn2c3c(cc(F)cc13)CN(C(=O)N1CCCCC1)CC2
How it was run: as §1

[11] = compound: c1cc(OCCN2CCCCC2)cc(-c2n[nH]c3ccc(-c4nnc[nH]4)cc23)c1
How it was run: as §1

Measured: log2 fold change

NCOR1 (UniProt O75376)
inactive: bafetinib -0.009 | [1] -0.056 | nilotinib 0.182 | [2] -0.046 | dasatinib -0.091 | [3] 0.058 | [4] 0.041 | [5] -0.049 | tipifarnib 0.103 | mubritinib 0.041 | [6] 0.096 | [7] -0.057 | [8] -0.005 | [9] -0.072 | entinostat 0.007 | vorinostat -0.059 | citarinostat -0.028 | silmitasertib 0.001 | [10] -0.044 | [11] -0.024

NFX1 (UniProt Q12986)
UniProt Q12986, sequence (Q12986 whole entry, looked up): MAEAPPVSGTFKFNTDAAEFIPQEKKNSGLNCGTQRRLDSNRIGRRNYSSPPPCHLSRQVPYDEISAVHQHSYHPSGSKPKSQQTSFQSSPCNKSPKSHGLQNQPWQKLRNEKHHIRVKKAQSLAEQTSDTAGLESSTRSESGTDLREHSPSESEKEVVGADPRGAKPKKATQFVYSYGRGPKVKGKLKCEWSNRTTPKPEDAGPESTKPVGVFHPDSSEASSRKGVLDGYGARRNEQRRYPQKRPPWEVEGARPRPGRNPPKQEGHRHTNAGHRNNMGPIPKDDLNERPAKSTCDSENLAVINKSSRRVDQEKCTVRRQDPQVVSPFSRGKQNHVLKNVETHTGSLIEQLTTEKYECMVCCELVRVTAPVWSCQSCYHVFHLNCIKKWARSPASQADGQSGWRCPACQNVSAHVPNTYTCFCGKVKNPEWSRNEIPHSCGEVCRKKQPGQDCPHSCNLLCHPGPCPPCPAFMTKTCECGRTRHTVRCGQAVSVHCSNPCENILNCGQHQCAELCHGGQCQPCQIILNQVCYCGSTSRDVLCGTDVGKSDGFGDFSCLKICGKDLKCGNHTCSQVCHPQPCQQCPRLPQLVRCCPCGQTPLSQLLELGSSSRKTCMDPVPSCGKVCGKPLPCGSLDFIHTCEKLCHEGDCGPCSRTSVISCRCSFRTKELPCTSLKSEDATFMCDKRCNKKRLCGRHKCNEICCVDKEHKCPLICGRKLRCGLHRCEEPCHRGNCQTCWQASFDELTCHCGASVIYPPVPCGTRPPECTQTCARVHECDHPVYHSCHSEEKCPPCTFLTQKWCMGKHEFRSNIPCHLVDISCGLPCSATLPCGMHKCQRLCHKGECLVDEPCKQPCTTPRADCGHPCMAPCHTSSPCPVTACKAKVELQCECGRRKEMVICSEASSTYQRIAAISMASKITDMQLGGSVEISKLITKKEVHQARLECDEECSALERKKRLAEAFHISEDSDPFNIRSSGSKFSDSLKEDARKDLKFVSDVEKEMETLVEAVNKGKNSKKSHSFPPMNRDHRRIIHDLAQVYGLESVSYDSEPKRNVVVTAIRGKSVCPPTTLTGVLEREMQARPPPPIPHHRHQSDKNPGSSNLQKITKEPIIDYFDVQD
active: [8] 0.659
inactive: bafetinib -0.044 | [1] -0.026 | nilotinib -0.042 | [2] 0.075 | dasatinib 0.085 | [3] -0.011 | [4] 0.07 | [5] -0.15 | tipifarnib 0.131 | mubritinib -0.096 | [6] 0.157 | [7] 0.008 | [9] 0.045 | entinostat 0.014 | vorinostat -0.016 | citarinostat -0.033 | silmitasertib -0.006 | [10] -0.018 | [11] -0.019

MT-ND4 (UniProt P03905)
inactive: bafetinib -0.016 | [1] -0.118 | nilotinib 0.006 | [2] -0.033 | dasatinib -0.009 | [3] -0.003 | [4] -0.004 | [5] -0.045 | tipifarnib 0.173 | mubritinib 0.05 | [6] 0.052 | [7] 0.038 | [8] -0.046 | [9] -0.074 | entinostat 0.099 | vorinostat 0.261 | citarinostat 0.198 | silmitasertib -0.011 | [10] 0.088 | [11] -0.057

NSDHL (UniProt Q15738)
UniProt Q15738, sequence (Q15738 whole entry, looked up): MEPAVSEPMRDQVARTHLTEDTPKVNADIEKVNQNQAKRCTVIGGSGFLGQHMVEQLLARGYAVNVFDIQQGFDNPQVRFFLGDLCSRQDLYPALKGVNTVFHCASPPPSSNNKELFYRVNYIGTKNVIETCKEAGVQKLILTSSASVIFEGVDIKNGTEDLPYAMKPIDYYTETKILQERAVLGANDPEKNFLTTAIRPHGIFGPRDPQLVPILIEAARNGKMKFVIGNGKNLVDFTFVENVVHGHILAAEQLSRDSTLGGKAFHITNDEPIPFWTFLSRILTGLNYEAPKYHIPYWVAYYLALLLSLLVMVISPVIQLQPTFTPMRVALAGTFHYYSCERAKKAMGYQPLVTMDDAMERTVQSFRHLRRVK
inactive: bafetinib 0.006 | [1] 0.014 | nilotinib 0.033 | [2] -0.021 | dasatinib 0.054 | [3] 0.001 | [4] 0.11 | [5] 0.133 | tipifarnib 0.029 | mubritinib 0.164 | [6] -0.14 | [7] -0.061 | [8] 0.11 | [9] -0.033 | entinostat -0.018 | vorinostat -0.04 | citarinostat 0.023 | silmitasertib -0.023 | [10] -0.027 | [11] 0.02

NOB1 (UniProt Q9ULX3)
UniProt Q9ULX3, sequence (Q9ULX3 whole entry, looked up): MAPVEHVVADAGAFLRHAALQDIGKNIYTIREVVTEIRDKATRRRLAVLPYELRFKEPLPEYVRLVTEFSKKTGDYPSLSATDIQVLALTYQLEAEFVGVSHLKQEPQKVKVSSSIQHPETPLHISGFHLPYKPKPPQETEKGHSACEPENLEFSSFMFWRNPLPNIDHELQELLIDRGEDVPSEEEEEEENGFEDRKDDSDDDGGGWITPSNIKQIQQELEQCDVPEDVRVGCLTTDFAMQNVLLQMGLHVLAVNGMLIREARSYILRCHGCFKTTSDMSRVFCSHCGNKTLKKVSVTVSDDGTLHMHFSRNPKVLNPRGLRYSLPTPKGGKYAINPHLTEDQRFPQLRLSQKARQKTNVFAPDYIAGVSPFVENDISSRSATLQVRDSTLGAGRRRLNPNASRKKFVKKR
inactive: bafetinib 0.014 | [1] 0.093 | nilotinib -0.044 | [2] -0.005 | dasatinib -0.054 | [3] -0.045 | [4] -0.003 | [5] 0.059 | tipifarnib -0.106 | mubritinib -0.043 | [6] -0.032 | [7] 0.002 | [8] -0.041 | [9] -0.021 | entinostat 0.047 | vorinostat 0.093 | citarinostat -0.003 | silmitasertib -0.096 | [10] 0.062 | [11] 0.038

NDUFA12 (UniProt Q9UI09)
UniProt Q9UI09, sequence (Q9UI09 whole entry, looked up): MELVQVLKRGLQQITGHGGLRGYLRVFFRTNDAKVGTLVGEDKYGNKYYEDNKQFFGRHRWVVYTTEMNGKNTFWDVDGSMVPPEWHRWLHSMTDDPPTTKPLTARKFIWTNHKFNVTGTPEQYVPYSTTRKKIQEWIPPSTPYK
active: mubritinib 0.326
inactive: bafetinib 0 | [1] 0.089 | nilotinib -0.158 | [2] -0.031 | dasatinib -0.107 | [3] 0.029 | [4] 0.109 | [5] 0.062 | tipifarnib -0.007 | [6] -0.018 | [7] -0.038 | [8] -0.227 | [9] -0.061 | entinostat 0.04 | vorinostat 0.077 | citarinostat 0.07 | silmitasertib -0.052 | [10] 0.004 | [11] -0.033

NMRAL1 (UniProt Q9HBL8)
UniProt Q9HBL8, sequence (Q9HBL8 whole entry, looked up): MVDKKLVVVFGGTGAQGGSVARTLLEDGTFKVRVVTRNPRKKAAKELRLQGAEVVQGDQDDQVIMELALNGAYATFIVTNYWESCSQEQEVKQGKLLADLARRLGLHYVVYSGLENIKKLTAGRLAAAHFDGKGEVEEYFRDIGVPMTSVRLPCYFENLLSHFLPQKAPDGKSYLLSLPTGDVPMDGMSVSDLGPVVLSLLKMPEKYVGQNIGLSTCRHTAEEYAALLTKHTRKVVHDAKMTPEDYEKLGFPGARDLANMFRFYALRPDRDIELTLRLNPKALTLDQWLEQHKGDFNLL
active: bafetinib 0.806 | nilotinib 1.29 | [5] 0.962 | [7] 1.06
inactive: [1] -0.026 | [2] 0.024 | dasatinib -0.071 | [3] -0.018 | [4] 0.031 | tipifarnib -0.035 | mubritinib -0.145 | [6] 0.391 | [8] 0.717 | [9] -0.16 | entinostat -0.052 | vorinostat -0.139 | citarinostat -0.151 | silmitasertib 0.018 | [10] -0.005 | [11] 0.374

NANS (UniProt Q9NR45)
UniProt Q9NR45, sequence (Q9NR45 whole entry, looked up): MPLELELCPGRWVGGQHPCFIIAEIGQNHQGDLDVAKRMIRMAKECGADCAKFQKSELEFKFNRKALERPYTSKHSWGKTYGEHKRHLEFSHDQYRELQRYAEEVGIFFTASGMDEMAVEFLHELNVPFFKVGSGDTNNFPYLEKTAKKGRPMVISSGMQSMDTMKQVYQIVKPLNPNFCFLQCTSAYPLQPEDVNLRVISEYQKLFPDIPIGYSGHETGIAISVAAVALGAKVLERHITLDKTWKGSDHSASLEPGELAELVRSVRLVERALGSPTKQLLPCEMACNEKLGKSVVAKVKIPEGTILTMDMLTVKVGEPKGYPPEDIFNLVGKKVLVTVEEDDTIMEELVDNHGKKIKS
inactive: bafetinib 0.04 | [1] 0.05 | nilotinib 0.069 | [2] -0.007 | dasatinib -0.018 | [3] -0.018 | [4] 0.05 | [5] -0.017 | tipifarnib -0.067 | mubritinib -0.023 | [6] 0.043 | [7] -0.05 | [8] 0.02 | [9] -0.032 | entinostat 0.014 | vorinostat 0.116 | citarinostat 0.032 | silmitasertib -0.002 | [10] -0.011 | [11] 0

MTHFD1 (UniProt P11586)
UniProt P11586, sequence (P11586 whole entry, looked up): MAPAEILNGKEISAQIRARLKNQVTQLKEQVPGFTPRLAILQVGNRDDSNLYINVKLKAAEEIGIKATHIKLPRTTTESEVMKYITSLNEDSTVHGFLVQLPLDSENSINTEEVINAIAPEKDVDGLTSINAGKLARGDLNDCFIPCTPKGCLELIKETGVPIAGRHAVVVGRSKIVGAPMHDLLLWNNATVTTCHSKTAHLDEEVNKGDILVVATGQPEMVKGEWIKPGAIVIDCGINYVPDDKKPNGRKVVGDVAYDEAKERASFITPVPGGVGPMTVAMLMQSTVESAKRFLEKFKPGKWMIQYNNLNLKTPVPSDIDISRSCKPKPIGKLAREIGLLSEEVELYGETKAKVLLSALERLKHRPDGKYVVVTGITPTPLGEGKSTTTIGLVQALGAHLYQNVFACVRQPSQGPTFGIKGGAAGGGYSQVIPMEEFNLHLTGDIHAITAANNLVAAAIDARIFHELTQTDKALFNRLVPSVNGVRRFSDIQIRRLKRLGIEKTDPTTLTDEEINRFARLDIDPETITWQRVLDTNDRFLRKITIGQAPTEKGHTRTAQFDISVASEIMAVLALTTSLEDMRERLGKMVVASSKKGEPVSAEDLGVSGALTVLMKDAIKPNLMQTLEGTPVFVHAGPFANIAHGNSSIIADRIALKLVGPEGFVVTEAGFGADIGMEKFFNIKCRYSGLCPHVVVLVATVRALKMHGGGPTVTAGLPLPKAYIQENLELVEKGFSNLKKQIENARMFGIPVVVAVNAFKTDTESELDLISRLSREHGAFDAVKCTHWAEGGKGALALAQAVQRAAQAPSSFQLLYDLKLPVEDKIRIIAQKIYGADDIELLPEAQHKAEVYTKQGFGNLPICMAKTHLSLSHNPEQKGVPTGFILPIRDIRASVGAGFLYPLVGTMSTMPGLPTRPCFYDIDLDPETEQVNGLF
inactive: bafetinib 0.077 | [1] 0.096 | [2] -0.051 | dasatinib -0.135 | [3] 0.019 | [4] 0.069 | [5] 0.021 | tipifarnib -0.088 | mubritinib 0.122 | [6] -0.028 | [7] -0.011 | [8] 0.094 | [9] -0.028 | entinostat 0.024 | vorinostat 0.05 | citarinostat 0.051 | silmitasertib -0.039 | [10] -0.042 | [11] -0.021
active: nilotinib 0.214

MTHFS (UniProt P49914)
inactive: bafetinib 0.074 | [1] 0.014 | nilotinib 0.154 | [2] 0.045 | dasatinib -0.094 | [3] 0.003 | [4] 0.032 | [5] -0.008 | tipifarnib 0.001 | mubritinib 0.045 | [6] -0.021 | [7] -0.028 | [8] -0.086 | [9] -0.135 | entinostat 0.007 | vorinostat -0.1 | citarinostat 0.025 | silmitasertib 0.021 | [10] 0.014 | [11] -0.057

MSH6 (UniProt P52701)
UniProt P52701, sequence (P52701 whole entry, looked up): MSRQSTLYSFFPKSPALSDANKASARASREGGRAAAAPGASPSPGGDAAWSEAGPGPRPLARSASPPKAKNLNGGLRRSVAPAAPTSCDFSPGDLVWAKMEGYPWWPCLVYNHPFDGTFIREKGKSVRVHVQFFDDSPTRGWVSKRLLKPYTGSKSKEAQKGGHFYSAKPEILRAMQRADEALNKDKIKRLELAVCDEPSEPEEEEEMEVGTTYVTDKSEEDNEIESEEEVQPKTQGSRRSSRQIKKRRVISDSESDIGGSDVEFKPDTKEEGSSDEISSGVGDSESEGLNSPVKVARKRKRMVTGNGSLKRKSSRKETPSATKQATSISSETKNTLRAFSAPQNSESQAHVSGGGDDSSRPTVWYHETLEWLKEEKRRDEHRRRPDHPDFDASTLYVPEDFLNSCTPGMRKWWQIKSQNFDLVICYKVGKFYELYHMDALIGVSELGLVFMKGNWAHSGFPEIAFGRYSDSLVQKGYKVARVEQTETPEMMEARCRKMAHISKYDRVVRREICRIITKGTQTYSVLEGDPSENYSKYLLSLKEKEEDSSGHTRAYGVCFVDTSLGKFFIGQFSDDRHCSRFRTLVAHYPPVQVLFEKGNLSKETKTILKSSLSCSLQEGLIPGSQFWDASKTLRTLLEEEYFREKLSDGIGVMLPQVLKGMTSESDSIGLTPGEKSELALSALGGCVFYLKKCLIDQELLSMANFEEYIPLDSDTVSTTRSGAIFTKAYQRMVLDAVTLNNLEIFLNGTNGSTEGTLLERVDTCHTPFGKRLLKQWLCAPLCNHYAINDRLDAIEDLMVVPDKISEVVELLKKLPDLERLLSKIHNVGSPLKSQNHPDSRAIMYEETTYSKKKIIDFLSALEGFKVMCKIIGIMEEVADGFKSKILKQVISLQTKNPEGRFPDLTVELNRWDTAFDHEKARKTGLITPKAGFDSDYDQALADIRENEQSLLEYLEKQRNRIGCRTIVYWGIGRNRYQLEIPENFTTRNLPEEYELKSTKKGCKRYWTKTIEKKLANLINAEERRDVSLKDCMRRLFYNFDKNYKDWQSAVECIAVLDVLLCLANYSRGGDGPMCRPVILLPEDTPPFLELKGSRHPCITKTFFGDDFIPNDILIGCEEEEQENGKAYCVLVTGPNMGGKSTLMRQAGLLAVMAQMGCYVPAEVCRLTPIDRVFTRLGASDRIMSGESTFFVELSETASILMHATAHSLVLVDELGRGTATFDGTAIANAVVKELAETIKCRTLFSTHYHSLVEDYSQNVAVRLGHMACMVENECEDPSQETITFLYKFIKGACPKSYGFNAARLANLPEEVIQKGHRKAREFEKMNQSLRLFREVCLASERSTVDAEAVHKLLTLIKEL
inactive: bafetinib -0.019 | [1] 0.101 | nilotinib -0.116 | [2] -0.179 | dasatinib -0.325 | [3] -0.1 | [4] 0.139 | [5] 0.167 | tipifarnib -0.174 | mubritinib 0 | [6] -0.033 | [7] -0.091 | [8] -0.213 | [9] -0.191 | entinostat 0.229 | vorinostat 0.273 | citarinostat 0.347 | silmitasertib 0.14 | [10] -0.169 | [11] 0.097

NMT1 (UniProt P30419)
inactive: bafetinib 0.064 | [1] -0.026 | nilotinib 0.049 | [2] 0.06 | dasatinib -0.012 | [3] -0.003 | [4] 0.026 | [5] -0.001 | tipifarnib -0.026 | mubritinib 0.076 | [6] -0.006 | [7] -0.043 | [8] -0.052 | [9] -0.129 | entinostat 0.008 | vorinostat 0.031 | citarinostat -0.012 | silmitasertib -0.015 | [10] 0.022
active: [11] -0.52

From the supplement of paper PMC10849652
